From ChEMBL document CHEMBL2218924, “A broad activity screen in support of a chemogenomic map for kinase signalling research and drug discovery” (Biochem J, 2013)

Tests used:
[1] = target: T1, Ephrin type-A receptor 3 (Homo sapiens) (UniProt P29320); settings: at 10 µM
T1 sequence (whole entry): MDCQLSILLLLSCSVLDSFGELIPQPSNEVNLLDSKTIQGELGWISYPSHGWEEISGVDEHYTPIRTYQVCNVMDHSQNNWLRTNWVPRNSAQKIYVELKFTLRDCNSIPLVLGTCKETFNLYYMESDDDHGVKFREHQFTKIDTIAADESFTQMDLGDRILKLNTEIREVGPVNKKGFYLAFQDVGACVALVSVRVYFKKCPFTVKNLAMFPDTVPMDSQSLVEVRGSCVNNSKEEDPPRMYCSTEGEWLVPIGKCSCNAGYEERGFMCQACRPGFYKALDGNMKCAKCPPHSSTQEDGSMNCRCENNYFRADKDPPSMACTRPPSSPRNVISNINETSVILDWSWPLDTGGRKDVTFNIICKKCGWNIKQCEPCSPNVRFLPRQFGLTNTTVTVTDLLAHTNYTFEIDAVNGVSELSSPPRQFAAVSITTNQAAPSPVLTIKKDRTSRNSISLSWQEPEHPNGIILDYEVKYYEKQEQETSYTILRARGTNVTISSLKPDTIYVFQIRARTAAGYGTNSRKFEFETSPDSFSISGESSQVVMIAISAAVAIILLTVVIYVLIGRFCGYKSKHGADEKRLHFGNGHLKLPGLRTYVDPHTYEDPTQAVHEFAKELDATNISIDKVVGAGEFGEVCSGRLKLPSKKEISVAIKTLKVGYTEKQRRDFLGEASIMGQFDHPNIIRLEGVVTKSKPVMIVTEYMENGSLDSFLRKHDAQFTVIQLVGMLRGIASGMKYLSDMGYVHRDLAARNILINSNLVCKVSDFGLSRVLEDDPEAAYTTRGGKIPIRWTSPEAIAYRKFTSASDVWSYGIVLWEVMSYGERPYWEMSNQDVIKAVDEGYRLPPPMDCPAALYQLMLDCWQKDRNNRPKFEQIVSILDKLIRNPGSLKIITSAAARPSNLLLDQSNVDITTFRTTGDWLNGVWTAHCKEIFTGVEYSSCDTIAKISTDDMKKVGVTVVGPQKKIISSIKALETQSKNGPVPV

[2] = target: T2, Ephrin type-B receptor 4 (Homo sapiens) (UniProt P54760); settings: at 1 µM
T2 sequence (whole entry): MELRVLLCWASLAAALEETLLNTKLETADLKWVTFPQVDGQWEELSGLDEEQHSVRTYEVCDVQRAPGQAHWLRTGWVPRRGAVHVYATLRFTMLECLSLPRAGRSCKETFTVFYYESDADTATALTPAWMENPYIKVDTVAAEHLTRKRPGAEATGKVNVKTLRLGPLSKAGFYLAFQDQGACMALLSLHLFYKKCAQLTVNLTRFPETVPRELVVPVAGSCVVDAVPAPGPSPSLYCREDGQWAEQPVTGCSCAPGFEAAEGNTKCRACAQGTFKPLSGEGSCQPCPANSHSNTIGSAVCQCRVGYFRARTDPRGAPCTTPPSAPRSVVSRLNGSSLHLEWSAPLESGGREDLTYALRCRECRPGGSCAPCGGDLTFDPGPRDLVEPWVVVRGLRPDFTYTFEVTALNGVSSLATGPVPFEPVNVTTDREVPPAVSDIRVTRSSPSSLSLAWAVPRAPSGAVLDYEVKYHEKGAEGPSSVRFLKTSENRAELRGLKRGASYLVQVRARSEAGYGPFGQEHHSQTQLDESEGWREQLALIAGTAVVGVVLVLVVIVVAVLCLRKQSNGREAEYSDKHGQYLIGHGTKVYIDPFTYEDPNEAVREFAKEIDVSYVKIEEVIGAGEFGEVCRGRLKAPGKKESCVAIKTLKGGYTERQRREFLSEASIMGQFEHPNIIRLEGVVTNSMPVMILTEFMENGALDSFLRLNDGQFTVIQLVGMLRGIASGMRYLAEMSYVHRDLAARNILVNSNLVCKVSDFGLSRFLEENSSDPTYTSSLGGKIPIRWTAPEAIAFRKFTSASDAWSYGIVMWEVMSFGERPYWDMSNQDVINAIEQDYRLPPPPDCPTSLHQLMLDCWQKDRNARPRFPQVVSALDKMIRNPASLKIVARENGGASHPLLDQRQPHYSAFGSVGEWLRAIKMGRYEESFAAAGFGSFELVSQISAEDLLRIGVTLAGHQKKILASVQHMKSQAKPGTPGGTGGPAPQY

[3] = target: T2, Ephrin type-B receptor 4 (Homo sapiens); settings: at 10 µM
[4] = target: Receptor tyrosine-protein kinase erbB-4 (Homo sapiens) (UniProt Q15303); settings: at 1 µM
Sequence of Receptor tyrosine-protein kinase erbB-4 (Homo sapiens) (Q15303 whole entry): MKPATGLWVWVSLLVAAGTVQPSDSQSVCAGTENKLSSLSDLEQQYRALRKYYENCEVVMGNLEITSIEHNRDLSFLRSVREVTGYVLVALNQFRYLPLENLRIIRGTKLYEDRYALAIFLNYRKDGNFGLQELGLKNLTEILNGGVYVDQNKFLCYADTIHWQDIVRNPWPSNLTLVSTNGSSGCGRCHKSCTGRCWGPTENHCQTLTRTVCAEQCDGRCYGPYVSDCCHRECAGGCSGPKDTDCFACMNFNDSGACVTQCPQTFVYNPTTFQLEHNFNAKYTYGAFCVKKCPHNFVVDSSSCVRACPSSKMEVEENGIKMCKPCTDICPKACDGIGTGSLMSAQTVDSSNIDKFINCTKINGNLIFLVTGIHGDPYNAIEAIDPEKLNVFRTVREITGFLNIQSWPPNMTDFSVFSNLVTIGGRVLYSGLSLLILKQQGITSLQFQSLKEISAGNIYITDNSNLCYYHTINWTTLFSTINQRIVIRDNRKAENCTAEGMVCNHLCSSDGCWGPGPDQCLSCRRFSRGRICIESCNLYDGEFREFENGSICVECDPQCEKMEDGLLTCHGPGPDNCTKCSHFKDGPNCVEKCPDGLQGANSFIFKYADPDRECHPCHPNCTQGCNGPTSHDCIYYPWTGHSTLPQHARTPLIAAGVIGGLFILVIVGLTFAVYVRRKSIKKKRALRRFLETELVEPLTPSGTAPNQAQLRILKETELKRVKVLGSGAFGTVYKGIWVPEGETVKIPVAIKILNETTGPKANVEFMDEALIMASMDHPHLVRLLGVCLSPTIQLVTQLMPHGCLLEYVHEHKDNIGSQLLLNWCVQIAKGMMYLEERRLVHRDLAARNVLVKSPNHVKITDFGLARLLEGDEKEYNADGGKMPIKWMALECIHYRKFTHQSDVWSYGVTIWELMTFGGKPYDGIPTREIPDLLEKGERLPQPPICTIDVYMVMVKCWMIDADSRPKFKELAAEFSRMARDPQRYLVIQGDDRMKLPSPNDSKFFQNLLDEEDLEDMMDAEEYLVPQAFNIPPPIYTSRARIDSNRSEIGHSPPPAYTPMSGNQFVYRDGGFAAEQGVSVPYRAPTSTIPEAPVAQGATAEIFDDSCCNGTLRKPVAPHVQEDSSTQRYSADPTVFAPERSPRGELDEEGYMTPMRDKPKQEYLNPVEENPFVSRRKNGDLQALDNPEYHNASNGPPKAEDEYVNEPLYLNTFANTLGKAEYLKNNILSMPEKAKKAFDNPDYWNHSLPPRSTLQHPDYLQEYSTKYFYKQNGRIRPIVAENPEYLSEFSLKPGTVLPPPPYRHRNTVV

[5] = target: Receptor tyrosine-protein kinase erbB-4 (Homo sapiens) (UniProt Q15303); settings: at 10 µM
[6] = target: Ephrin type-A receptor 4 (Homo sapiens) (UniProt P54764); settings: at 1 µM
Sequence of Ephrin type-A receptor 4 (Homo sapiens) (P54764 whole entry): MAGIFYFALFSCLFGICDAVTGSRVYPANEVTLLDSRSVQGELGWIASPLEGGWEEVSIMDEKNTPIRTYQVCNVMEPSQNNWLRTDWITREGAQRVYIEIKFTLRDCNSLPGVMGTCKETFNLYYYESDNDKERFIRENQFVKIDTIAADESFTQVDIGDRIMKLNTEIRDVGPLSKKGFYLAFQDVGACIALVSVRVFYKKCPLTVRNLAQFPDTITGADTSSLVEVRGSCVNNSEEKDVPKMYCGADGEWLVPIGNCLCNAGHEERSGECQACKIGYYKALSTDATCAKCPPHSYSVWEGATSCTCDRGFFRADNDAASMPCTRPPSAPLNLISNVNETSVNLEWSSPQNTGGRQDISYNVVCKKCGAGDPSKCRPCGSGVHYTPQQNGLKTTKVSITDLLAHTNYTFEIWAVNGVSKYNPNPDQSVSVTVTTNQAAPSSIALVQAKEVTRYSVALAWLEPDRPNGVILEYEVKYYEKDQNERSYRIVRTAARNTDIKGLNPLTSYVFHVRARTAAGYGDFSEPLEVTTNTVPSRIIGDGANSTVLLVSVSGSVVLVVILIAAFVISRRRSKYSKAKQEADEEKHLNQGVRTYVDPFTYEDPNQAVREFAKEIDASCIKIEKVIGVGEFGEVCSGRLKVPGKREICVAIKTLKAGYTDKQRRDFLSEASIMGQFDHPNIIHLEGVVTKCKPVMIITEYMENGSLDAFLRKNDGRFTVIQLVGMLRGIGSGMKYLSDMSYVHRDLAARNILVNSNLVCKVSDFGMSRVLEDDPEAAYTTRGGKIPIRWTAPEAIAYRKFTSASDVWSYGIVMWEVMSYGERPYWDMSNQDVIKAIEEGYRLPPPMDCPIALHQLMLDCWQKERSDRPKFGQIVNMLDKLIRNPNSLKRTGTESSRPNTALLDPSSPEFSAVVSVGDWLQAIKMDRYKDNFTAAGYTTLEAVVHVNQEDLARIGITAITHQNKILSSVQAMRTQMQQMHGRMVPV

[7] = target: Ephrin type-A receptor 4 (Homo sapiens) (UniProt P54764); settings: at 10 µM
[8] = target: Ephrin type-A receptor 5 (Homo sapiens) (UniProt P54756); settings: at 1 µM
Sequence of Ephrin type-A receptor 5 (Homo sapiens) (P54756 whole entry): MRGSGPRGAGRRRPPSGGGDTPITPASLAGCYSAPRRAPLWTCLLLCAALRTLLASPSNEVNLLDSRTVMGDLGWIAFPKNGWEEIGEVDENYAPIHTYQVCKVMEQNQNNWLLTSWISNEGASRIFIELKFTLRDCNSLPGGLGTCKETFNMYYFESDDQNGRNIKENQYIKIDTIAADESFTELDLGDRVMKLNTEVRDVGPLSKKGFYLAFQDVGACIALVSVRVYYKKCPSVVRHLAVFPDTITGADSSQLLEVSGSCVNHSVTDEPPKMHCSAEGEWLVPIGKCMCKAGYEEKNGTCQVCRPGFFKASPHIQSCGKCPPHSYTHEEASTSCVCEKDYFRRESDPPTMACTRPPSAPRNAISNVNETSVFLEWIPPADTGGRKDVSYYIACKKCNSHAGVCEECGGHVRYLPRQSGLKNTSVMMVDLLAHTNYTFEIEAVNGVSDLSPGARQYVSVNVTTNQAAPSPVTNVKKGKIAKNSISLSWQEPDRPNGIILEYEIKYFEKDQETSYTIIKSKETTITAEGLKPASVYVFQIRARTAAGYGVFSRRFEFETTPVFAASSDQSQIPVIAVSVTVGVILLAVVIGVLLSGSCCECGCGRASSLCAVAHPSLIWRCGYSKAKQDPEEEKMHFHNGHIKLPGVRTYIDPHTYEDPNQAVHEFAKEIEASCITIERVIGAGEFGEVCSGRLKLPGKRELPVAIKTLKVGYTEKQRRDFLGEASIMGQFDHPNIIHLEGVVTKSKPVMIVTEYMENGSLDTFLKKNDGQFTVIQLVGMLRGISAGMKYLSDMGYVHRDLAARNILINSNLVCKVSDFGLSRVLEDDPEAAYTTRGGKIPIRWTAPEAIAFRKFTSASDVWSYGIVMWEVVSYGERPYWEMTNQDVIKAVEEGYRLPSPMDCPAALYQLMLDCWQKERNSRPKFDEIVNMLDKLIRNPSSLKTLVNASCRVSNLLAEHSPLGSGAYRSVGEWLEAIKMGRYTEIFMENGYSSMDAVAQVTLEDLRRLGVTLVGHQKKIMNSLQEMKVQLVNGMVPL

[9] = target: Ephrin type-A receptor 5 (Homo sapiens) (UniProt P54756); settings: at 10 µM
[10] = target: Ephrin type-A receptor 7 (Homo sapiens) (UniProt Q15375); settings: at 1 µM
Sequence of Ephrin type-A receptor 7 (Homo sapiens) (Q15375 28-998 limits assumed): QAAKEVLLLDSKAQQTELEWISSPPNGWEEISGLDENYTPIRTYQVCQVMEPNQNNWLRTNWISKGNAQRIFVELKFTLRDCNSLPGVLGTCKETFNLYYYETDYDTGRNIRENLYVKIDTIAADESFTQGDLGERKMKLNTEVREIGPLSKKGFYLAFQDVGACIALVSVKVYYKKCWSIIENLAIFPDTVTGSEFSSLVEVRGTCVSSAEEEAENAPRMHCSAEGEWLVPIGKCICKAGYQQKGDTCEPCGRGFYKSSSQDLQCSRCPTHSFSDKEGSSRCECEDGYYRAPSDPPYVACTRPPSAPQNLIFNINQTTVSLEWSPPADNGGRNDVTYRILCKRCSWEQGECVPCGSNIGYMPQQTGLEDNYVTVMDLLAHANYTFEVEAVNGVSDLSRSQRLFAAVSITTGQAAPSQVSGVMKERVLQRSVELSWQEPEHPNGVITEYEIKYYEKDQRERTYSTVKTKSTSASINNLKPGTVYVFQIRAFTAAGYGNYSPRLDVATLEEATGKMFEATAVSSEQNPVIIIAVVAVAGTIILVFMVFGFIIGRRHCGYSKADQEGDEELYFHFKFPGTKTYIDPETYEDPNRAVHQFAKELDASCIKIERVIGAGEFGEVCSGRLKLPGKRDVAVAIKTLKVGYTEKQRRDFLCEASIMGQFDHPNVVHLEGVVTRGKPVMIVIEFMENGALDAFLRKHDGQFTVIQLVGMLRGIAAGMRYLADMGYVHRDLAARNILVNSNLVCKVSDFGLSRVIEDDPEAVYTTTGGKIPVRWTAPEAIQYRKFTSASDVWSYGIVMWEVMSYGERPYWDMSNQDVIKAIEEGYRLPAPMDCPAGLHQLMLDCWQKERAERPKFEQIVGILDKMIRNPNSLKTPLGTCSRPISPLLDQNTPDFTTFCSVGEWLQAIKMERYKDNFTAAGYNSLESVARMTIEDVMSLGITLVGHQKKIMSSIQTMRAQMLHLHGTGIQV

[11] = target: Ephrin type-A receptor 7 (Homo sapiens) (UniProt Q15375); settings: at 10 µM
[12] = target: T3, Ephrin type-A receptor 8 (Homo sapiens) (UniProt P29322); settings: at 1 µM
T3 sequence (whole entry): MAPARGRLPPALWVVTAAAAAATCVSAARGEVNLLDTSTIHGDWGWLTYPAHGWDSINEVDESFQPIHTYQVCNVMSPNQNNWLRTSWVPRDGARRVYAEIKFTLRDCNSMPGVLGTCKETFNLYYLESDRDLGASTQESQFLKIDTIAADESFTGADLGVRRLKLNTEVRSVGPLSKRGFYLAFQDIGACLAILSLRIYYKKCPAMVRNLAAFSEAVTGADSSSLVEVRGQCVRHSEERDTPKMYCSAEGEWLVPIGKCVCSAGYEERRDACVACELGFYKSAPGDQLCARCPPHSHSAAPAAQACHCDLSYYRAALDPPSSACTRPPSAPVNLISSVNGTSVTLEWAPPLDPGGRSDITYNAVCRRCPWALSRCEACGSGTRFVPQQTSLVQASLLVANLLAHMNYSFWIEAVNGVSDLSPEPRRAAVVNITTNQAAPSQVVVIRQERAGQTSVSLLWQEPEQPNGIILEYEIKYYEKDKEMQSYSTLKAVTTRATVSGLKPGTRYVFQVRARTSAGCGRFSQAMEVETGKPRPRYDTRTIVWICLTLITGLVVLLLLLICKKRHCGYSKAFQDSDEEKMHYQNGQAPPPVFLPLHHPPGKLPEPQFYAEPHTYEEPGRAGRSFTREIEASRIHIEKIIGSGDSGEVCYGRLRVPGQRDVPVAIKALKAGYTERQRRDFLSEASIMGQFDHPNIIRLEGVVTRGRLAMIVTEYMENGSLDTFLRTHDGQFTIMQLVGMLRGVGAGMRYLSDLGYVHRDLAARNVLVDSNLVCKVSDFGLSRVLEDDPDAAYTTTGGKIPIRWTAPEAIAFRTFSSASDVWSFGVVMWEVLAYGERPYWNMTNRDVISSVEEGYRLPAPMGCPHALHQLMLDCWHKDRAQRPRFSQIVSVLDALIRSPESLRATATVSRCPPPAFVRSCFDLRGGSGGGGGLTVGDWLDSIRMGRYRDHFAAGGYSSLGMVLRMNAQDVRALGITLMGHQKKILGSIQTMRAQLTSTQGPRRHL

[13] = target: T3, Ephrin type-A receptor 8 (Homo sapiens); settings: at 10 µM
[14] = target: T4, Ephrin type-B receptor 1 (Homo sapiens) (UniProt P54762); settings: at 1 µM
T4 sequence (whole entry): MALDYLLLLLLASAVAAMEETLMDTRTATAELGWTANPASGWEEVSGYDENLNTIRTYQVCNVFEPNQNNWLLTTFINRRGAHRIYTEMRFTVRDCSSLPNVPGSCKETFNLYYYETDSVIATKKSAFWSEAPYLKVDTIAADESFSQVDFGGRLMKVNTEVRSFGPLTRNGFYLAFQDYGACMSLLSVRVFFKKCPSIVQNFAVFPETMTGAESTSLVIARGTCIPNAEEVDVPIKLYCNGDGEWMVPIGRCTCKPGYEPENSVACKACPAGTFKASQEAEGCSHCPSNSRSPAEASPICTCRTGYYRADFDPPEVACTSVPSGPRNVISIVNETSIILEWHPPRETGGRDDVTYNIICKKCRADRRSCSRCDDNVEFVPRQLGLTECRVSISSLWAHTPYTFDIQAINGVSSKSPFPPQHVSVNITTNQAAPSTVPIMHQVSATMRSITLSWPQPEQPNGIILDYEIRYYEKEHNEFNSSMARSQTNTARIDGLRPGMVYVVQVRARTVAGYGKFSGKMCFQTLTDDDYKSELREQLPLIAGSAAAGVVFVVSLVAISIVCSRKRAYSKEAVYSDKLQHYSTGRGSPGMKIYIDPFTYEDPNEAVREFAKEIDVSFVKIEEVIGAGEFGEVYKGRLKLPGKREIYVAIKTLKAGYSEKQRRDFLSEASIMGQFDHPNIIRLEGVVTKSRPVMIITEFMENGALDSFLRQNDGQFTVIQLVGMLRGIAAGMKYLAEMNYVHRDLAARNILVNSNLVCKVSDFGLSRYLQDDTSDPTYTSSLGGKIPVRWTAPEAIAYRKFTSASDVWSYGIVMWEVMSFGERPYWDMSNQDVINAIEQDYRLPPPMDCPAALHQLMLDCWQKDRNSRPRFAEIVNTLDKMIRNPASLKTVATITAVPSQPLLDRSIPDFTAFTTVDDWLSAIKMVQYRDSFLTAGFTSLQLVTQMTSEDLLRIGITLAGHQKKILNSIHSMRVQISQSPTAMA

[15] = target: T4, Ephrin type-B receptor 1 (Homo sapiens); settings: at 10 µM
[16] = target: T5, Ephrin type-B receptor 2 (Homo sapiens) (UniProt P29323); settings: at 1 µM
T5 sequence (whole entry): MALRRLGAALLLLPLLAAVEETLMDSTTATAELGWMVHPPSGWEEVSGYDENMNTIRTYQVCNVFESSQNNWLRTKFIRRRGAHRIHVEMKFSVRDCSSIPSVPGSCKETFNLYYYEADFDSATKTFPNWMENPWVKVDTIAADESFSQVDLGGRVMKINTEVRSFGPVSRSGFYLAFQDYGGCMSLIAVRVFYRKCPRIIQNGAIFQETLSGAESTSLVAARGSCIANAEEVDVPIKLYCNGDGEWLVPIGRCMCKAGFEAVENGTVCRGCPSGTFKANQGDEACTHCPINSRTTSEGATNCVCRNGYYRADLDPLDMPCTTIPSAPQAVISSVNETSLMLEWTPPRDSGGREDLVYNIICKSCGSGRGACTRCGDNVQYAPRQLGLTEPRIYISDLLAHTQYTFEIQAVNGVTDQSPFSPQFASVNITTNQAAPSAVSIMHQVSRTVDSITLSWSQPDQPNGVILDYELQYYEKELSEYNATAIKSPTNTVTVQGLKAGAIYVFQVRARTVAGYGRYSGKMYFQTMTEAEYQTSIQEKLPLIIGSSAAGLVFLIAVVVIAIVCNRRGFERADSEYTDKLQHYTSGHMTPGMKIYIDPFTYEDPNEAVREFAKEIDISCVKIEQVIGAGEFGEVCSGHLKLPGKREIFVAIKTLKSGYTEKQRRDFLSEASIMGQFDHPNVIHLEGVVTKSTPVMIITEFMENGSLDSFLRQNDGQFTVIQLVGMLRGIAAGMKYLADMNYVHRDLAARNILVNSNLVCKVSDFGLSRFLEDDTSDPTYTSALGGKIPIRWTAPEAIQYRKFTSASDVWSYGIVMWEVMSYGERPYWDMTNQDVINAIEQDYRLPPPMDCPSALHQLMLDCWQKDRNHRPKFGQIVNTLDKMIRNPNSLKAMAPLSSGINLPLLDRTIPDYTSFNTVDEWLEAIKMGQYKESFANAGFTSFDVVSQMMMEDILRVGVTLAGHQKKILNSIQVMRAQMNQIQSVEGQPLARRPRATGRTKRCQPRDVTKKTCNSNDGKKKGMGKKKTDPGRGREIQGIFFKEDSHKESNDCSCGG

[17] = target: T5, Ephrin type-B receptor 2 (Homo sapiens); settings: at 10 µM
[18] = target: Focal adhesion kinase 1 (Homo sapiens) (UniProt Q05397); settings: at 1 µM

SMILES | residual activity [1] | residual activity [2] | residual activity [3] | residual activity [4] | residual activity [5] | residual activity [6] | residual activity [7] | residual activity [8] | residual activity [9] | residual activity [10] | residual activity [11] | residual activity [12] | residual activity [13] | residual activity [14] | residual activity [15] | residual activity [16] | residual activity [17] | residual activity [18]
N/C(=N\[N+](=O)[O-])N/N=C\c1ccc(-c2cccc([N+](=O)[O-])c2)o1 | 79% | 90% | 90% | 100% | 88% |  |  |  |  |  |  |  |  |  |  |  |  | 
CCn1cnc2c(Nc3cccc(Cl)c3)nc(N[C@@H]3CCCC[C@@H]3N)nc21 | 9% | 51% | 9% | 83% | 68% | 98% | 49% | 70% | 15% | 78% | 23% | 89% | 31% | 32% | 1% | 56% | 0% | 53%
